Data as given in PubChem BioAssay (Tox21).
Inconclusive results are not listed. Entries that show only a call come without a potency. Calls of active or inactive are those of the source. Calls come from the whole dose curve; as a rule, active = well fitted cell-killing curve with a large enough effect in the repeat runs; inconclusive = weak or mixed curves, or effect the other way; inactive = flat fitted curve, though single readings scatter.

Columns and labels:
[1] = cAMP Responsive Elements (CRE) small molecule antagonists, cell-based qHTS assay: qHTS cell viability counter screen (AID 2060913); note: nearly all actives have a fitted effect of over 40% in size
In short: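 HEK293T CRE-bla, 2,000 cells/well, 18 h preincubation; cpd in DMSO + NKH477 0.25 uM final, 3 h 37 C/5% CO2; LiveBLAzer 2 h RT, then CellTiter-Glo 30 min RT, luminescence.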

[2] = cAMP Responsive Elements (CRE) small molecule agonists, cell-based qHTS assay: qHTS cell viability counter screen (AID 2060914);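 note: viability read after 3 h of compound exposure; nearly all actives have a fitted effect of over 50% in size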
In short: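 Cytotoxicity counter screen multiplexed with the CRE-bla reporter assay in HEK 293T cells: 3 h compound exposure at 37 °C, followed by CellTiter-Glo luminescence measured in the same wells.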

Row | SMILES | Potency [1] | Potency [2]
1 | N=C(N)[Se] | inactive | inactive
2 | COP(=S)(OC)Oc1cc(Cl)c(I)cc1Cl | inactive | inactive
3 | C#CCOC(=O)/C=C(C)/C=C/CC(C)CCCC(C)C (stereo unspecified) | inactive | inactive
4 | CCOP(=S)(OCC)Oc1nc(Cl)c(Cl)cc1Cl | inactive | inactive
5 | NNC(N)=S | inactive | inactive
6 | C=CCc1ccc2c(c1)OCO2 | inactive | inactive
7 | COC1=CC(=O)O[C@@H](/C=C/c2ccccc2)C1 | inactive | inactive
8 | CCOc1cccc(C2(N3CCN(c4ccccc4)CC3)CCC(C)CC2)c1 (stereo unspecified) | inactive | inactive
9 | [P]#[In] | inactive | inactive
10 | Nc1c(Cl)c(Cl)nc(C(=O)O)c1Cl | inactive | inactive
11 | CCCCC#N | inactive | inactive
12 | Nc1cc(Cl)cc(C(=O)O)c1Cl | inactive | inactive
13 | COC(=O)NC(=S)Nc1ccccc1NC(=S)NC(=O)OC | inactive | inactive
14 | CC(C)N(Cc1ccccc1)C(=O)C(C)(C)C | inactive | inactive
15 | CC(C)c1ccc(CO)cc1 | inactive | inactive
16 | CC(Cl)(Cl)Cl | inactive | inactive
17 | CCOP(=S)(OCC)Oc1ncn(-c2ccccc2)n1 | inactive | inactive
18 | Clc1ccc(C(Cl)(Cl)Cl)cc1 | inactive | inactive
19 | Cl/C=C/Cl | inactive | inactive
20 | CCOC(=O)C1(c2ccccc2)CCN(CCC(C#N)(c2ccccc2)c2ccccc2)CC1 | inactive | inactive
21 | COc1ccc(C=O)cc1O | inactive | inactive
22 | O=S(=O)(Cl)Cl | inactive | inactive
23 | C[N+]1(CCC(C(N)=O)(c2ccccc2)c2ccccc2)CCCCC1 | inactive | inactive
